The values below come from ChEMBL document CHEMBL1157539, “Thousands of chemical starting points for antimalarial lead identification” (Nature, 2010).

Each structure is given as a SMILES string.

Holding throughout (assay type): functional
In assay [1] the test system is Plasmodium falciparum. Description: GSK_TCMDC: Inhibition of Plasmodium falciparum 3D7 in whole red blood cells, using parasite LDH activity as an index of growth. Test compounds present at 2uM.
For assay [2], the system named is Plasmodium falciparum. Description: GSK_TCMDC: Inhibition of Plasmodium falciparum Dd2 in whole red blood cells, using parasite LDH activity as an index of growth. Test compounds present at 2uM.
The next assay deals with HepG2. Description: GSK_TCMDC: Percent inhibition of human HepG2 cell line. Test compounds present at 10uM.

As to `N=C(N)NN=CC(=O)Nc1ccc(Cl)cc1.O=S(=O)(O)O`, the Inhibition with Plasmodium falciparum [1] turned out to be 100%; with Plasmodium falciparum [2], 2%; with HepG2 it was 5%.

On to `CCCCC([C@@H](Cc1ccc2ccccc2c1)C(=O)N[C@H](C(=O)NC)C(C)(C)C)N(O)C=O` (stereo not given in full), for which the Inhibition in the assay with Plasmodium falciparum [1] is 100%; in the assay with Plasmodium falciparum [2], 97%; in the assay on HepG2, 0%.

In the case of `O=C(/C=C/c1ccc(Cl)c(Cl)c1)NC1CCC(CN2CCC(c3c[nH]c4ccncc34)CC2)CC1` (stereo not given), the Inhibition is 100% in the assay on Plasmodium falciparum [1], 96% in the assay on Plasmodium falciparum [2] and 16% in the assay on HepG2.

On to `COc1ccc(Nc2nc(N/N=C/c3ccc(-c4ccc([N+](=O)[O-])cc4)o3)nc(Nc3ccccc3)n2)cc1`, for which the Inhibition amounted to 100% in the assay with Plasmodium falciparum [1], 17% with Plasmodium falciparum [2] and 0% in the assay with HepG2.

For the compound `O=C(O)C(F)(F)F.O=C(O)Cc1ccc(-c2c[nH]c3ncc(-c4cccc5ncccc45)cc23)cc1`, the Inhibition in the assay on Plasmodium falciparum [1] is 95%; in the assay on Plasmodium falciparum [2] it was 0%; in the assay with HepG2, 7%.

On to `Cl.NOCCCCOc1ccccc1`, for which the Inhibition was found to be 99% in the assay on Plasmodium falciparum [1], 2% in the assay on Plasmodium falciparum [2] and 12% in the assay with HepG2.

Take `CN(C)S(=O)(=O)c1cc(-c2ccc3nccc(-c4cccc(S(N)(=O)=O)c4)c3c2)cnc1N`: the Inhibition was 100% in the assay with Plasmodium falciparum [1], 98% in the assay on Plasmodium falciparum [2] and 35% with HepG2.

Regarding `N=C(NCc1ccc(O)cc1)Nc1nc(-c2ccc(OCCCn3ccnc3)cc2)cs1`, the Inhibition in the assay on Plasmodium falciparum [1] is 100%; with Plasmodium falciparum [2], 89%; in the assay with HepG2, 13%.

With `CC(=O)c1ccc(NC(=O)Nc2ccc3nccc(N4CCN(C)CC4)c3c2)cc1`, the Inhibition turned out to be 100% with Plasmodium falciparum [1], 93% in the assay with Plasmodium falciparum [2] and 2% in the assay with HepG2.

As for `COc1ccc2nccc(N3C[C@H]4C[C@@H]3CN4CCNCc3ccc4c(n3)NC(=O)CS4)c2n1.Cl`, the Inhibition amounted to 99% in the assay on Plasmodium falciparum [1], 0% with Plasmodium falciparum [2] and 21% with HepG2.

Take `O=C(/C=C/c1ccc(Cl)c(Cl)c1)NC1CCN(Cc2cccc(O)c2)CC1.O=C(O)C(F)(F)F`: the figures for the Inhibition with Plasmodium falciparum [1], with Plasmodium falciparum [2] and in the assay on HepG2 were 94%, 0% and 0%, respectively.

For `COC(=O)c1cccc(CN(CCC(O)(C(F)(F)F)C(F)(F)F)C(=O)CC2CCCC2)c1`, the Inhibition is reported as 98% with Plasmodium falciparum [1], 53% in the assay on Plasmodium falciparum [2] and 0% in the assay with HepG2.

Regarding `Cl.O=C(Nc1cc(Cl)cc(Cl)c1)Nc1ccnc2ccccc12`, the Inhibition is 96% with Plasmodium falciparum [1], 65% in the assay on Plasmodium falciparum [2] and 15% in the assay on HepG2.

Turning to `Br.CC1(C)N=C(N)N=C(N)N1OCCc1ccc2ccccc2c1`, the Inhibition with Plasmodium falciparum [1] is on record as 96%; in the assay with Plasmodium falciparum [2], 95%; in the assay with HepG2 it was 65%.

`CCCNC[C@@H](O)[C@H](Cc1ccccc1)NC(=O)c1cc2c3c(c1)c(CC)cn3CCS(=O)(=O)N2C`: the Inhibition in the assay with Plasmodium falciparum [1] was found to be 97%; in the assay on Plasmodium falciparum [2], 98%; with HepG2, 0%.

For `CCN(CCCN1CCCCC1)c1cc(C)nc(Nc2ccc(Cl)cc2C)n1.O=C(O)C(F)(F)F`, the Inhibition in the assay with Plasmodium falciparum [1] came to 95%; with Plasmodium falciparum [2] it was 46%; in the assay with HepG2, 44%.

On to `CCc1ccc(-n2c(NC(=O)c3ccccc3)nc3ccc(S(=O)(=O)NC(C)C(C)C)cc32)cc1` (stereo not given), for which the Inhibition with Plasmodium falciparum [1] is on record as 88%; in the assay on Plasmodium falciparum [2], 0%; in the assay with HepG2, 48%.

`Cc1cccc(CNc2nccc3[nH]c4ccccc4c23)c1.O=C(O)C(F)(F)F`: the Inhibition in the assay with Plasmodium falciparum [1] was 92%; in the assay with Plasmodium falciparum [2] it was 51%; in the assay on HepG2, 14%.

On to `Cc1cc(N2CCOCC2)nc2ccc(NC(=O)c3ccc(Cl)c([N+](=O)[O-])c3)cc12`, for which the values for the Inhibition in the assay on Plasmodium falciparum [1], in the assay on Plasmodium falciparum [2] and in the assay on HepG2 were 98%, 15% and 12%, respectively.

On to `Cc1cc(C)cc(Oc2c(C(F)(F)F)oc3c(CN4CC(C)OC(C)C4)c(O)ccc3c2=O)c1` (stereo not given), for which the Inhibition in the assay with Plasmodium falciparum [1] is reported as 89%; in the assay on Plasmodium falciparum [2], 54%; in the assay with HepG2 it was 5%.

As for `FC(F)(F)c1ccc2[nH]c(-c3cccc(-c4ccc(CNCc5cnn(-c6ccccc6)n5)cc4)c3)nc2c1.O=C(O)C(F)(F)F`, the Inhibition was determined as 100% with Plasmodium falciparum [1], 67% in the assay on Plasmodium falciparum [2] and 14% with HepG2.

In the case of `CCN1CCC(N(Cc2ccc(-c3ccc(C(F)(F)F)cc3)cc2)C(=O)Cn2c(CCc3cccc(F)c3F)cc(=O)c3ccccc32)CC1.O=C(O)C(O)C(O)C(=O)O`, the Inhibition is recorded as 94% in the assay on Plasmodium falciparum [1], 94% with Plasmodium falciparum [2] and 100% with HepG2.

`Cc1cc(N[C@@H](Cc2ccccc2)C(=O)NCc2cccs2)nc(NCCc2ccccn2)n1.O=C(O)C(F)(F)F`: the Inhibition in the assay with Plasmodium falciparum [1] was 93%; with Plasmodium falciparum [2], 49%; in the assay with HepG2, 0%.

Turning to `O=C(/C=C/c1ccc(Cl)c(Cl)c1)NCCCCCN1CCCN(C(=O)Nc2cccc(C(F)(F)F)c2)CC1`, the Inhibition with Plasmodium falciparum [1] was 96%; with Plasmodium falciparum [2], 0%; in the assay on HepG2, 45%.

For the compound `N#Cc1cccc(NC(=O)Nc2ccc(-c3ccc(-c4nc5cc(C(F)(F)F)ccc5[nH]4)cc3)cc2)c1`, the values for the Inhibition in the assay with Plasmodium falciparum [1], with Plasmodium falciparum [2] and in the assay on HepG2 were 100%, 100% and 51%, respectively.

On to `Cc1cc(-c2cnc(N)c(-c3ccc(N4CCN(C)CC4)cc3)c2)cc(C)c1O`, for which the Inhibition in the assay with Plasmodium falciparum [1] came to 100%; with Plasmodium falciparum [2], 99%; in the assay with HepG2 it was 3%.

For `Cc1ccc(CNC(=O)[C@H](Cc2ccccc2)Nc2cc(C)nc(NCC3CCCCC3)n2)cc1.O=C(O)C(F)(F)F`, the Inhibition in the assay on Plasmodium falciparum [1] is listed as 100%; in the assay with Plasmodium falciparum [2] it was 89%; in the assay on HepG2, 0%.

Consider `COc1ccc(Cc2nc3c(n2C(C)=O)SC(c2ccc(Cl)c(Cl)c2)=NN3C(C)=O)cc1`, for which the Inhibition in the assay on Plasmodium falciparum [1] came out at 94%; with Plasmodium falciparum [2], 22%; in the assay with HepG2 it was 0%.

As for `CC(Cc1ccc(NC(=O)c2ccc(CNCc3ccccc3)cc2)cc1)N(CCc1cccc(Cl)c1)C(=O)OC(C)(C)C` (stereo not given), the values for the Inhibition in the assay on Plasmodium falciparum [1], in the assay with Plasmodium falciparum [2] and with HepG2 were 95%, 2% and 16%, respectively.

For the compound `Cc1cc(NC(=O)NCCN2CCC(NS(=O)(=O)c3ccccc3Cl)C2)c2ccccc2n1` (stereo not given), the Inhibition in the assay with Plasmodium falciparum [1] worked out at 97%; in the assay on Plasmodium falciparum [2] it was 43%; in the assay with HepG2, 1%.

As usually defined, the Inhibition is how much of the control response was suppressed.
